Compound activity from PubChem BioAssay.
eIF4E 4G PPI: eIF4E–eIF4G protein interaction inhibitors, primary screen, biochemical, uHTS, TR-FRET, eIF4GI fragment | Eukaryotic translation initiation factor 4E (Mus musculus) + Eukaryotic translation … | TR-FRET eIF4E-eIF4GI(517-606) binding, 2 h | inhibition, % at 21.7 µM | 0.37% of 220,000 active | AID 782, 2007;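 active means inhibition above about 30%, limit read from the data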
PERK inh: block of dimerizer-induced PERK translation repression, primary screen, PERK inhibitor project, CHO PERK-DD cells, SEAP luminescence, HTS | Eukaryotic translation initiation factor 2-alpha kinase 3 (Homo sapiens), Q9NZJ5 | CHO PERK-DD fusion, SEAP luminescence translation reporter | inhibition, % at 5.6 µM | 0.17% of 220,000 active | AID 1416, 2008;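 active means inhibition above the mean inhibition of all tested compounds plus 3 SD, set separately per screening campaign, cut at about 2.9% in these data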;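 further: PERK kinase domain activated by AP20187 dimerizer at 100 nM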
PABP1 MLLE inh: inhibitors of PABP1 MLLE–PAM2 peptide binding, primary screen, biochemical, fluorescence polarization, FITC-PAM2, GST-MLLE | Polyadenylate-binding protein 1 (Homo sapiens), P11940 | AID 588489, 2011 | 0.36% of 360,000 active | inhibition, % at 20 µM; in the data active means inhibition above about 35%, passing the limit was not always enough
Target sequence (P11940 whole entry, looked up): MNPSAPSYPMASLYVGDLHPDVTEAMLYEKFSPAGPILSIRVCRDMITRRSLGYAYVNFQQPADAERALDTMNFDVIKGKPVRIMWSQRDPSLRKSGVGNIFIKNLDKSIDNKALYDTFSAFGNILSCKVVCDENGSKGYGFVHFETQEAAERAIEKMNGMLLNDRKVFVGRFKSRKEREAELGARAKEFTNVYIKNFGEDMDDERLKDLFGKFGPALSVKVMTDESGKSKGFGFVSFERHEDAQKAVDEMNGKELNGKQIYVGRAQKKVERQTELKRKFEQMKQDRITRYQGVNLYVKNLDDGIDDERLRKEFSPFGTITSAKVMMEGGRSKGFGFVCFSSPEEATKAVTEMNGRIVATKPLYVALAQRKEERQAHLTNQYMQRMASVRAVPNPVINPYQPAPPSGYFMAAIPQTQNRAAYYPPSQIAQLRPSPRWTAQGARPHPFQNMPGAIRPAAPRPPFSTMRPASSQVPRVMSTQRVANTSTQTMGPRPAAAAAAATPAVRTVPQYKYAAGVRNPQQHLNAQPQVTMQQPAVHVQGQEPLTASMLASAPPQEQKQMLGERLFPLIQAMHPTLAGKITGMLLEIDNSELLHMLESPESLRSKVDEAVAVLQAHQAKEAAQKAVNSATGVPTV
eIF4H inh: human eIF4H binding inhibitors, primary screen, translation initiation inhibitor project, biochemical, uHTS, fluorescence polarization; Eukaryotic translation initiation factor 4H (Homo sapiens), Q15056; eIF4H fluorescence polarization binding assay; inhibition, % at 35 µM; 0.94% of 290,000 active; AID 2012, 2009;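 further: calls also rest on retests at 20 µM and on dose response follow-up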
PABP polyA inh: PABP poly(A) RNA binding inhibitors, primary screen, biochemical, fluorescence polarization, uHTS; inhibition, % at 35 µM; 1% of 290,000 active; AID 2014, 2009;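 further: calls also rest on retests at 20 µM and on dose response follow-up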
A number is an active result; ! = a repeat was not active; [ ] = dose if it differs, or a comment. Most compounds without a hit are left out; they make up all but 1.6% or so of the library. Unless noted, how the calls were made is not given here.

O=C(O)c1ccc(-c2ccc(/C=N/Nc3ccc([N+](=O)[O-])cc3)o2)cc1 was read as eIF4E 4G PPI inactive, PERK inh inactive, PABP1 MLLE inh inactive, eIF4H inh inactive and PABP polyA inh inactive.
Screening Cc1ccc2cc(C#N)c(N3CCCC3)nc2c1C returned PERK inh inactive, PABP1 MLLE inh inactive, eIF4H inh inactive and PABP polyA inh inactive.
`Cc1ccc2c(c1)sc[n+]2Cc1ccccc1` gave eIF4E 4G PPI inactive, PERK inh inactive, PABP1 MLLE inh 38.0, eIF4H inh inactive and PABP polyA inh inactive.
`CCOC(=O)c1nnn(-c2nonc2N)c1COc1ccccc1` gave eIF4E 4G PPI inactive, PERK inh inactive, PABP1 MLLE inh inactive, eIF4H inh inactive and PABP polyA inh 112.3.
Screening O=S(=O)(NC(=S)c1ccccc1)c1ccc(Cl)cc1 returned PABP1 MLLE inh inactive, eIF4H inh inactive and PABP polyA inh inactive.
For O=C(N/N=C/c1ccccc1O)c1cc(=O)[nH]c2ccccc12 the results were eIF4E 4G PPI 39.6[fluorescence artefact?], PERK inh inactive, eIF4H inh inactive and PABP polyA inh inactive.
`COc1ccc(Nc2nc3ccccc3nc2C)cc1` gave eIF4E 4G PPI inactive, PERK inh inactive, PABP1 MLLE inh inactive, eIF4H inh 61 and PABP polyA inh 62.
`Cc1nonc1C(=O)N/N=C/c1ccc([N+](=O)[O-])o1` gave eIF4E 4G PPI inactive, PERK inh inactive, PABP1 MLLE inh inactive, eIF4H inh 89 and PABP polyA inh 32.
Fc1ccc(CSc2ccc(-c3ccco3)nn2)cc1 was read as eIF4E 4G PPI inactive, PERK inh inactive, PABP1 MLLE inh inactive, eIF4H inh inconclusive and PABP polyA inh 68.2.
O=C(O)c1ccc(N/N=C/c2ccc(-c3ccc(Cl)cc3Cl)o2)cc1 was read as eIF4E 4G PPI inactive, PERK inh inactive, PABP1 MLLE inh inactive, eIF4H inh inactive and PABP polyA inh 10.6.
For CC1CCC(C(C)C)C(OC(=O)COC(=O)c2ccc(N)cc2)C1 (stereo not drawn) the results were eIF4E 4G PPI 54.2, PERK inh inactive, PABP1 MLLE inh inactive, eIF4H inh inactive and PABP polyA inh inactive.
Cn1c(=O)c(=O)n(C)c2cc(S(=O)(=O)Nc3ccc4c(c3)OCCO4)ccc21 was read as eIF4E 4G PPI inactive, PERK inh inactive, PABP1 MLLE inh inactive, eIF4H inh inactive and PABP polyA inh inactive.
COc1ccccc1N/C=C/c1onc(C)c1[N+](=O)[O-] was read as eIF4E 4G PPI inactive, PERK inh inactive, PABP1 MLLE inh inactive, eIF4H inh inactive and PABP polyA inh inactive.
Screening CCn1c(SCC(=O)NC(C)(C)C)nnc1-c1ccoc1C returned eIF4E 4G PPI inactive, PERK inh inactive, PABP1 MLLE inh inactive, eIF4H inh inactive and PABP polyA inh inactive.
`O=C(CSC1=NCCS1)Nc1ccccc1F` gave eIF4E 4G PPI inactive, PERK inh inactive, PABP1 MLLE inh 42.8, eIF4H inh inactive and PABP polyA inh inactive.
For Cc1ccc2c(c1C)NC(C(=O)O)C1CC=CC21 (stereo not drawn) the results were eIF4E 4G PPI 60.8!, PABP1 MLLE inh inactive, eIF4H inh 94.1 and PABP polyA inh 72.3.
Screening Cc1cc(OCC(=O)N2CCN(c3ccccc3)CC2)c2c(C)c(C)c(=O)oc2c1 returned PABP1 MLLE inh inactive, eIF4H inh inactive and PABP polyA inh inactive.
NC(=O)CC(NC(=O)c1ccc(Br)cc1)c1ccc(NCCc2ccc(F)cc2)c([N+](=O)[O-])c1 (stereo not drawn) was read as eIF4E 4G PPI inactive, PABP1 MLLE inh inactive, eIF4H inh inactive and PABP polyA inh inactive.
For Cc1nn(C)c(C(=O)NC(=S)Nc2ccc([N+](=O)[O-])cc2)c1Cl the results were PABP1 MLLE inh 39.9, eIF4H inh inactive and PABP polyA inh inactive.
For Cc1ccc2cc(C3CC(c4ccco4)=NN3C(=O)CCC(=O)O)c(Cl)nc2c1 (stereo not drawn) the results were eIF4E 4G PPI inactive, PERK inh inactive, PABP1 MLLE inh inactive, eIF4H inh inconclusive and PABP polyA inh 4.5.
COc1ccc(C(C2C(=O)CC(C)(C)CC2=O)C2C(=O)CC(C)(C)CC2=O)cc1CO was read as PABP1 MLLE inh inactive, eIF4H inh inactive and PABP polyA inh inactive.
Screening O=C(O)c1cccc(N2C(=O)c3cc([N+](=O)[O-])cc4cc([N+](=O)[O-])cc(c34)C2=O)c1 returned PABP1 MLLE inh inactive, eIF4H inh 68.2 and PABP polyA inh 56.8.
`CSc1ccc(/C=C/c2cc(=O)c3ccccc3[nH]2)cc1` gave eIF4E 4G PPI inactive, PERK inh inactive, PABP1 MLLE inh inactive, eIF4H inh 131 and PABP polyA inh inactive.
For CCOc1ccc2[nH]c(=O)c(CN(Cc3nnnn3Cc3ccco3)C3CCCCC3)cc2c1 the results were eIF4E 4G PPI inactive, PERK inh inactive, PABP1 MLLE inh inactive, eIF4H inh 57 and PABP polyA inh 32.
COc1ccc(NS(=O)(=O)c2ccc(N3CCCC3)c(NC(=S)Nc3ccc(SC(F)F)cc3)c2)cc1 was read as eIF4E 4G PPI inactive, PERK inh inactive, PABP1 MLLE inh 40, eIF4H inh inactive and PABP polyA inh inactive.
For CC1(C)CN(c2ccc(C(=O)c3ccccc3)cc2)C1=O the results were eIF4E 4G PPI inactive, PERK inh inactive, PABP1 MLLE inh inactive, eIF4H inh inactive and PABP polyA inh inconclusive.
C/C(=N/N=C1\SCC(=O)N1c1ccccc1)c1ccc(C)cc1 was read as eIF4E 4G PPI inactive, PERK inh 3.7, PABP1 MLLE inh inactive, eIF4H inh inactive and PABP polyA inh inactive.
Screening CNC(=S)N/N=C/c1ccc(-c2ccc(Cl)c([N+](=O)[O-])c2)o1 returned eIF4E 4G PPI inactive, PERK inh inactive, PABP1 MLLE inh inactive, eIF4H inh inactive and PABP polyA inh inactive.
`CN1CCc2nc(NC(=O)c3cccc(OC(F)F)c3)sc2C1` gave eIF4E 4G PPI inactive, PERK inh inactive, PABP1 MLLE inh inactive, eIF4H inh 73.9 and PABP polyA inh 83.1.
`Cc1cccc(NC(=O)CCS(=O)(=O)c2cccc3nsnc23)c1C` gave eIF4E 4G PPI inactive, PERK inh inactive, PABP1 MLLE inh inactive, eIF4H inh inactive and PABP polyA inh inactive.
Cc1ccc(S(=O)(=O)n2cc(-c3ccccc3)c3ccccc32)cc1 was read as PABP1 MLLE inh inactive.
`Cc1c2ccccc2cc[n+]1CCCS(=O)(=O)[O-]` gave eIF4E 4G PPI inactive, PERK inh inactive, PABP1 MLLE inh inactive, eIF4H inh inactive and PABP polyA inh inactive.
`COc1cc(/C=N/n2cc(-c3ccccc3)[nH]c2=S)cc(OC)c1O` gave eIF4E 4G PPI inactive, PERK inh inactive, PABP1 MLLE inh inactive, eIF4H inh inactive and PABP polyA inh inactive.
Screening O=C(Nc1cccc2ccccc12)c1ccccc1Cl returned PABP1 MLLE inh inactive, eIF4H inh inactive and PABP polyA inh inactive.
Screening Nc1c(C(=O)Nc2ccccc2)sc2nc3c(c(-c4ccco4)c12)CCC3 returned eIF4E 4G PPI inactive, PERK inh inactive, PABP1 MLLE inh inactive, eIF4H inh 84 and PABP polyA inh 62.
